Data: PubChem BioAssay (NCI)
Compounds without any hit were thinned out: in the full panel of roughly 79,000, 15% have a hit. Activity calls are given as the source filed them. Cut-off read from the data, not from the text of the source: active = growth inhibition above about 70%; inactive = the rest.

What was measured:
[1] = NCI Yeast Anticancer Drug Screen. Data for the rad52 strain (AID 147);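 note: 0% = growth of vehicle-treated control cultures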; details: S. cerevisiae rad52 mutant growth inhibition, active compounds read high
How it was run: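 Read-out: growth inhibition versus vehicle-treated controls. Cells were a DNA repair-deficient yeast strain treated with compounds.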

[2] = NCI Yeast Anticancer Drug Screen. Data for the wt1 strain (AID 149);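 note: 0% = growth of vehicle-treated wt1 cultures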; details: S. cerevisiae wt1 strain (SPY 50644) growth inhibition, active compounds read high
How it was run: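 Readout: yeast growth inhibition, normalised to vehicle controls, in the wt1 strain exposed to test compounds.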

[3] = NCI Yeast Anticancer Drug Screen. Data for the rad50EPP+ strain (AID 151);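 note: 0% = growth of vehicle-treated control cultures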; details: S. cerevisiae rad50 mutant strain, active compounds read high
How it was run: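 Growth inhibition read against vehicle controls in rad50EPP+ yeast, a strain altered in DNA damage repair, after compound exposure.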

[4] = NCI Yeast Anticancer Drug Screen. Data for the mgt1 strain (AID 153); details: S. cerevisiae mgt1 mutant growth inhibition, active compounds read high
How it was run: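 mgt1 yeast grown with test compound; read-out is growth inhibition versus vehicle-treated cultures.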

[5] = NCI Yeast Anticancer Drug Screen. Data for the rad50 strain (AID 155);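 note: 0% = growth of vehicle-only cultures of the same strain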; details: S. cerevisiae rad50 strain growth inhibition, active compounds read high
How it was run: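 Compounds were tested on a yeast strain with an engineered DNA damage repair alteration; the reported value is growth inhibition normalised to vehicle treatment.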

[6] = NCI Yeast Anticancer Drug Screen. Data for the mec2-1 strain (AID 157); details: S. cerevisiae mec2-1 strain, active compounds read high
How it was run: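 Yeast mec2-1 mutant treated with compound. Readout: growth inhibition vs vehicle controls.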

[7] = NCI Yeast Anticancer Drug Screen. Data for the rad14 strain (AID 159);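 note: 0% = growth of vehicle-treated control cultures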; details: S. cerevisiae rad14 strain growth inhibition, active compounds read high
How it was run: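 Compound-treated yeast with a defined DNA-repair lesion; growth inhibition normalised to vehicle-treated cultures.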

[8] = NCI Yeast Anticancer Drug Screen. Data for the sgs1 mgt1 strain (AID 161);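 note: 0% = growth of cultures given vehicle only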; details: S. cerevisiae sgs1 mgt1 strain, active compounds read high
How it was run: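 Genetically altered yeast, compound exposure, growth inhibition relative to vehicle.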

[9] = NCI Yeast Anticancer Drug Screen. Data for the CLN2oe strain (AID 163);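 note: 0% = growth of vehicle-only control cultures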; details: S. cerevisiae CLN2oe strain, active compounds read high
How it was run: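 Read-out: yeast growth inhibition, expressed relative to vehicle-only controls. The strain bears an engineered cell-cycle alteration.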

[10] = NCI Yeast Anticancer Drug Screen. Data for the cln2 rad14 strain (AID 165);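 note: 0% = growth equal to vehicle treated cultures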; details: S. cerevisiae cln2 rad14 strain, active compounds read high
How it was run: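 cln2 rad14 yeast strain; compound exposure; growth inhibition read vs vehicle controls.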

[11] = NCI Yeast Anticancer Drug Screen. Data for the bub3 strain (AID 167); details: S. cerevisiae bub3 mutant strain, active compounds read high
How it was run: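 Growth of a checkpoint-deficient yeast mutant is measured after compound exposure. Values represent inhibition relative to vehicle.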

[12] = NCI Yeast Anticancer Drug Screen. Data for the wt2 strain (AID 169);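 note: 0% = growth of vehicle-treated yeast cultures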; details: S. cerevisiae wt2 strain growth inhibition, active compounds read high
How it was run: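 Read-out: growth inhibition versus vehicle-treated control cultures after compound exposure of the yeast strain.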

[13] = NCI Yeast Anticancer Drug Screen. Data for the mlh1 strain (AID 171);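 note: 0% = growth of vehicle-treated control cultures of the same strain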; details: S. cerevisiae mlh1 strain growth inhibition, active compounds read high
How it was run: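 Read-out: growth inhibition versus vehicle controls. Strain: engineered yeast with a defined DNA repair or cell cycle defect, compound-treated.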

[14] = NCI Yeast Anticancer Drug Screen. Data for the sgs1 strain (AID 173);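 note: 0% = growth of vehicle-only control cultures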; details: S. cerevisiae sgs1 mutant, active compounds read high
How it was run: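 Read-out: yeast growth inhibition relative to vehicle controls, following compound exposure of a strain with a defined DNA repair/cell cycle alteration.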

[15] = NCI Yeast Anticancer Drug Screen. Data for the mlh1 rad18 strain (AID 175); details: S. cerevisiae mlh1 rad18 strain growth inhibition, active compounds read high
How it was run: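 Yeast w/ defined DNA-repair lesions; compound exposure; growth vs vehicle controls → % inhibition.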

[16] = NCI Yeast Anticancer Drug Screen. Data for the rad18 strain (AID 177); details: S. cerevisiae rad18 mutant growth inhibition, active compounds read high
How it was run: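 Readout: growth inhibition vs vehicle controls. Cells: genetically altered yeast strain, DNA repair defect.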

[17] = at 5.0 µM (retest, dose inferred, filed as 0.5)
[18] = at 50.0 µM (retest, dose inferred, filed as 5.0)

Measured: growth inhibition

NNc1ccccc1-c1nc2ccccc2[nH]1
active: [5]; at 50.0 µM 75.9% | [11]; at 50.0 µM 76.9% | [15]; at 50.0 µM 91%
inactive: [1]; at 1.2 µM 1% | [1]; at 3.7 µM 7% | [1]; at 11.0 µM 9% | [1]; at 33.0 µM 17% | [1]; at 100.0 µM 60% | [2]; at 1.2 µM -4% | [2]; at 3.7 µM -3% | [2]; at 11.0 µM -5% | [2]; at 33.0 µM -4% | [2]; at 100.0 µM 25% | [3]; at 1.2 µM 2% | [3]; at 3.7 µM 6% | [3]; at 11.0 µM 12% | [3]; at 33.0 µM 24% | [3]; at 100.0 µM 59% | [4]; at 1.2 µM -3% | [4]; at 3.7 µM -2% | [4]; at 11.0 µM 0% | [4]; at 33.0 µM -1% | [4]; at 100.0 µM 48% | [5]; at 1.2 µM -1% | [5]; at 3.7 µM 5% | [5]; [17] -144% | [5]; at 11.0 µM 6% | [5]; at 33.0 µM 26% | [5]; [18] 53% | [5]; at 100.0 µM 60% | [6]; at 1.2 µM 3% | [6]; at 3.7 µM 3% | [6]; [17] -50% | [6]; at 11.0 µM 2% | [6]; at 33.0 µM 1% | [6]; [18] -40% | [6]; at 50.0 µM 48.4% | [6]; at 100.0 µM 20% | [7]; at 1.2 µM -2% | [7]; at 3.7 µM -5% | [7]; at 11.0 µM -1% | [7]; at 33.0 µM 0% | [7]; at 100.0 µM 49% | [8]; [17] -61% | [8]; [18] 27% | [8]; at 50.0 µM 11.7% | [9]; at 1.2 µM -2% | [9]; at 3.7 µM -1% | [9]; at 11.0 µM -3% | [9]; at 33.0 µM -9% | [9]; at 100.0 µM 35% | [10]; [17] -63% | [10]; [18] -73% | [10]; at 50.0 µM 32.1% | [11]; at 1.2 µM -6% | [11]; at 3.7 µM -4% | [11]; [17] -65% | [11]; at 11.0 µM -3% | [11]; at 33.0 µM -3% | [11]; [18] -30% | [11]; at 100.0 µM 30% | [12]; at 1.2 µM 1% | [12]; at 3.7 µM 0% | [12]; at 11.0 µM -1% | [12]; at 33.0 µM -1% | [12]; at 100.0 µM 47% | [13]; at 1.2 µM 6% | [13]; at 3.7 µM -3% | [13]; at 11.0 µM -3% | [13]; at 33.0 µM -3% | [13]; at 100.0 µM 47% | [14]; at 1.2 µM 0% | [14]; at 3.7 µM 1% | [14]; at 11.0 µM 0% | [14]; at 33.0 µM -1% | [14]; at 100.0 µM 47% | [15]; [17] -114% | [15]; [18] -3% | [16]; at 1.2 µM 0% | [16]; at 3.7 µM -2% | [16]; at 11.0 µM 0% | [16]; at 33.0 µM 0% | [16]; at 100.0 µM 48%
